# PubChem BioAssay (EPA / NIEHS)
# Where “and” joins values, the source holds several entries; their conditions need not be identical. Equal values may be shown once. Results filed as inconclusive are left out. Calls of active or inactive are those of the source. The calls were made as follows, unless noted: active = hit-call score of the fitted dose curve at least 0.9, where 1 is the maximum; inconclusive = response in the unintended direction; inactive = score below 0.9.
# Tests used:
# [1] = molecular target: Nucleoli Translocation, AR (gene 367) (UniProt P10275); assay: UPITT_HCI_U2OS_AR_TIF2_Nucleoli_Antagonist: University of Pittsburgh U2OS Androgen Receptor-Transcriptional Intermediary Factor 2 (AR-TIF2) Antagonism High Content Imaging Assay for Nucleoli Translocation (AID 2283997)
# Procedure, shortened: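 U2OS cells co-expressing red-fluorescent-tagged human AR and green-fluorescent-tagged TIF2, imaged by high-content microscopy for nucleolar red fluorescence. Antagonist mode against DHT; primary screen at 20 uM final (0.2% DMSO).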
# [2] = molecular target: Nucleoli Translocation, AR (gene 367) (UniProt P10275); assay: UPITT_HCI_U2OS_AR_TIF2_Nucleoli_Agonist: University of Pittsburgh U2OS Androgen Receptor-Transcriptional Intermediary Factor 2 (AR-TIF2) Agonism High Content Imaging Assay for Nucleoli Translocation (AID 2283998)
# Procedure, shortened: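 RFP-AR / GFP-TIF2 cells; cpds diluted in serum-free medium; single-point screen 20 uM final (0.2% DMSO), actives confirmed in triplicate; conc-response 0.195–50 uM final (0.5% DMSO). Readout: nucleolar red fluorescence, positive direction vs DMSO.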
# [3] = molecular target: Ratio of Nucleoli Translocation and Cytoplasm, AR (gene 367) (UniProt P10275); assay: UPITT_HCI_U2OS_AR_TIF2_Nucleoli_Cytoplasm_Ratio_Antagonist: University of Pittsburgh U2OS Androgen Receptor-Transcriptional Intermediary Factor 2 (AR-TIF2) Antagonism High Content Imaging Assay for Ratio of Nucleoli Translocation and Cytoplasm (AID 2283999);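 also: antagonists lower the DHT-driven ratio of nucleolar to cytoplasmic red signal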
# Procedure, shortened: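 High-content imaging quantifies the red nucleolar:cytoplasmic fluorescence ratio in U2OS cells with AR-RFP and TIF2-GFP. Final concentrations are 20 uM (screen) or 0.195–50 uM (dose response), analysed against DHT as baseline.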
# [4] = molecular target: Ratio of Nucleoli Translocation and Cytoplasm, AR (gene 367) (UniProt P10275); assay: UPITT_HCI_U2OS_AR_TIF2_Nucleoli_Cytoplasm_Ratio_Agonist: University of Pittsburgh U2OS Androgen Receptor-Transcriptional Intermediary Factor 2 (AR-TIF2) Agonism High Content Imaging Assay for Ratio of Nucleoli Translocation and Cytoplasm (AID 2284000);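 also: hits raise the red nucleolar to cytoplasm ratio above vehicle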
# Procedure, shortened: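 U2OS cells expressing RFP-tagged human AR and GFP-tagged TIF2; high-content imaging ratio of nucleolar to cytoplasmic red fluorescence, fitted as gain of signal vs DMSO. Single point at 20 uM final (0.2% DMSO); concentration-response 0.195-50 uM final (0.5% DMSO).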
# DIO1 (gene 1733) = assay: CCTE_GLTED_hDIO1: CCTE's human Deiodinase 1 (DIO1) Inhibition Assay, Great Lakes Toxicology and Ecology Division (GLTED) Lab (AID 2283987);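 also: isolated human DIO1 enzyme in a cell-free setup rather than cells; enzyme activity read as free iodide liberated from substrate via Sandell-Kolthoff colorimetry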
# Procedure, shortened: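 Steps: human DIO1 enzyme plus test chemical, 3 h incubation; free iodide then quantified in a second Sandell-Kolthoff step by absorbance. DMSO served as negative control and baseline.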
# [5] = CCTE_Harrill_HTTr_Viability_DMEM_6hr: (Pilot) CCTE's 6-hour Cell Viability Assessment for the High-Throughput Transcriptomics (HTTr) Platform, in MCF-7 cells cultured in DMEM + 10% fetal bovine serum, Harrill Lab (AID 2283973; active = hit-call score of the fitted dose curve at least 0.9, where 1 is the maximum; inactive = score below 0.9)
# Procedure, shortened: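 MCF-7 cells in DMEM + 10% FBS, eight-point dilution series, 6 h exposure. Membrane integrity by propidium iodide exclusion with high-content imaging; bidirectional fit versus DMSO.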
# [6] = CCTE_Harrill_HTTr_Viability_DMEM_12hr: (Pilot) CCTE's 12-hour Cell Viability Assessment for the High-Throughput Transcriptomics (HTTr) Platform, in MCF-7 cells cultured in DMEM + 10% fetal bovine serum, Harrill Lab (AID 2283974; active = hit-call score of the fitted dose curve at least 0.9, where 1 is the maximum; inactive = score below 0.9)
# Procedure, shortened: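 MCF-7 cells in DMEM + 10% FBS exposed 12 h to an eight-point dilution series; membrane integrity scored by propidium iodide exclusion with high-content imaging, bidirectional fitting versus DMSO.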
# [7] = CCTE_Harrill_HTTr_Viability_DMEM_24hr: (Pilot) CCTE's 24-hour Cell Viability Assessment for the High-Throughput Transcriptomics (HTTr) Platform, in MCF-7 cells cultured in DMEM + 10% fetal bovine serum, Harrill Lab (AID 2283975; active = hit-call score of the fitted dose curve at least 0.9, where 1 is the maximum; inactive = score below 0.9)
# Procedure, shortened: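 MCF-7 cells in DMEM with 10% FBS exposed for 24 hours to an eight-point dilution series. Membrane integrity by propidium iodide exclusion with high content imaging; bidirectional fit against DMSO.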
# [8] = CCTE_Harrill_HTTr_Viability_PRF_DMEM_6hr: (Pilot) CCTE's 6-hour Cell Viability Assessment for the High-Throughput Transcriptomics (HTTr) Platform, in MCF-7 cells cultured phenol red-free DMEM + 10% charcoal-stripped fetal bovine serum, Harrill Lab (AID 2283976; active = hit-call score of the fitted dose curve at least 0.9, where 1 is the maximum; inactive = score below 0.9)
# Procedure, shortened: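 MCF-7 cells in phenol red-free DMEM with 10% charcoal-stripped FBS exposed 6 hours to an eight-point dilution series. Propidium iodide exclusion imaged; curves fitted bidirectionally against DMSO.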
# [9] = CCTE_Harrill_HTTr_Viability_PRF_DMEM_12hr: (Pilot) CCTE's 12-hour Cell Viability Assessment for the High-Throughput Transcriptomics (HTTr) Platform, in MCF-7 cells cultured in phenol red-free DMEM + 10% charcoal-stripped fetal bovine serum, Harrill Lab (AID 2283977; active = hit-call score of the fitted dose curve at least 0.9, where 1 is the maximum; inactive = score below 0.9)
# Procedure, shortened: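 MCF-7 cells in phenol red-free DMEM with 10% charcoal-stripped FBS exposed 12 hours to an eight-point dilution series. Viability assessed by high-content imaging of propidium iodide exclusion; bidirectional fit versus DMSO.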
# [10] = CCTE_Harrill_HTTr_Viability_PRF_DMEM_24hr: (Pilot) CCTE's 24-hour Cell Viability Assessment for the High-Throughput Transcriptomics (HTTr) Platform, in MCF-7 cells cultured in phenol red-free DMEM + 10% charcoal-stripped fetal bovine serum, Harrill Lab (AID 2283980; active = hit-call score of the fitted dose curve at least 0.9, where 1 is the maximum; inactive = score below 0.9)
# Procedure, shortened: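 MCF-7 cells in phenol red-free DMEM with 10% charcoal-stripped FBS, eight-point dilution series, 24 h exposure. Membrane integrity by propidium iodide exclusion with high content imaging; bidirectional fit vs DMSO.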
# [11] = CCTE_Harrill_HTTr_Apoptosis_DMEM_6hr: (Pilot) CCTE's 6-hour Apoptosis Assessment for the High-Throughput Transcriptomics (HTTr) Platform, in MCF-7 cells cultured in DMEM + 10% fetal bovine serum, Harrill Lab (AID 2283981; active = hit-call score of the fitted dose curve at least 0.9, where 1 is the maximum; inactive = score below 0.9)
# Procedure, shortened: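 Caspase-3/7 activation read by high content imaging with CellEvent Caspase 3/7 Green in MCF-7 cells (DMEM + 10% FBS), 6 h after dosing; eight-point dilution series. Bidirectional fitting relative to DMSO baseline.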
# [12] = CCTE_Harrill_HTTr_Apoptosis_DMEM_12hr: (Pilot) CCTE's 12-hour Apoptosis Assessment for the High-Throughput Transcriptomics (HTTr) Platform, in MCF-7 cells cultured in DMEM + 10% fetal bovine serum, Harrill Lab (AID 2283982; active = hit-call score of the fitted dose curve at least 0.9, where 1 is the maximum; inactive = score below 0.9)
# Procedure, shortened: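 MCF-7 cells in DMEM + 10% FBS, exposed 12 h to an eight-point dilution series; caspase-3/7 activation imaged with CellEvent Green. Bidirectional fit versus DMSO.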
# [13] = CCTE_Harrill_HTTr_Apoptosis_DMEM_24hr: (Pilot) CCTE's 24-hour Apoptosis Assessment for the High-Throughput Transcriptomics (HTTr) Platform, in MCF-7 cells cultured in DMEM + 10% fetal bovine serum, Harrill Lab (AID 2283983; active = hit-call score of the fitted dose curve at least 0.9, where 1 is the maximum; inactive = score below 0.9)
# Procedure, shortened: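 MCF-7 cells in DMEM + 10% FBS, eight-point dilution series, 24 h exposure. Caspase-3/7 activation imaged by high-content imaging with CellEvent Caspase 3/7 Green. Bidirectional curve fitting against DMSO baseline.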
# [14] = CCTE_Harrill_HTTr_Apoptosis_PRF_DMEM_6hr: (Pilot) CCTE's 6-hour Apoptosis Assessment for the High-Throughput Transcriptomics (HTTr) Platform, in MCF-7 cells cultured phenol red-free DMEM + 10% charcoal-stripped fetal bovine serum, Harrill Lab (AID 2283984; active = hit-call score of the fitted dose curve at least 0.9, where 1 is the maximum; inactive = score below 0.9)
# Procedure, shortened: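 MCF-7 cells in phenol red-free DMEM + 10% charcoal-stripped FBS, eight-point dilution series, 6 h exposure. Caspase-3/7 activation imaged by high-content imaging with CellEvent Caspase 3/7 Green; bidirectional fit versus DMSO baseline.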
# [15] = CCTE_Harrill_HTTr_Apoptosis_PRF_DMEM_24hr: (Pilot) CCTE's 24-hour Apoptosis Assessment for the High-Throughput Transcriptomics (HTTr) Platform, in MCF-7 cells cultured in phenol red-free DMEM + 10% charcoal-stripped fetal bovine serum, Harrill Lab (AID 2283986; active = hit-call score of the fitted dose curve at least 0.9, where 1 is the maximum; inactive = score below 0.9)
# Procedure, shortened: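 MCF-7 cells in phenol red-free DMEM with 10% charcoal-stripped FBS, exposed 24 h across an eight-point dilution series. Caspase-3/7 activation imaged with CellEvent Green by high content imaging; bidirectional fitting against DMSO.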
# [16] = molecular target: Retinoic acid receptor RXR-alpha (Homo sapiens) (UniProt P19793); assay: TOX21_TR_RXR_BLA_Agonist_Followup_ratio: Tox21 Thyroid Hormone Receptor beta Retinoid X Receptor alpha (RXRa) Agonism Beta-lactamase (BLA) Follow-Up Assay, Ratio (AID 2283968)
# Procedure, shortened: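 This follow-up tests whether responses seen in the TR GH3 luciferase agonist screen are specific, using a GAL4-driven beta-lactamase reporter for RXRa in HEK293T cells. Compound exposure lasts 16 h; signal is the cleaved/uncleaved substrate ratio.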
# [17] = TOX21_TR_RXR_BLA_Agonist_Followup_viability: Viability Assessment in the Tox21 Thyroid Hormone Receptor beta Retinoid X Receptor alpha (RXRa) Agonism Beta-lactamase (BLA) Follow-Up Assay (AID 2283970)
# Procedure, shortened: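 In qHTS format, RXRa-bla HEK293T cells (2,500/well) received compound for 16h. ATP content was then measured with CellTiter-Glo, and responses were fitted bidirectionally relative to DMSO controls.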
# [18] = molecular target: Retinoic acid receptor RXR-alpha (Homo sapiens) (UniProt P19793); assay: TOX21_TR_RXR_BLA_Antagonist_Followup_ratio: Tox21 Thyroid Hormone Receptor beta Retinoid X Receptor alpha (RXRa) Antagonism Beta-lactamase (BLA) Follow-Up Assay, Ratio (AID 2283972)
# Procedure, shortened: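 Beta-lactamase reporter readout as cleaved/uncleaved substrate ratio (460:530 nm) after 2 h substrate loading at room temperature. GAL4-RXRa bla HEK293T cells were exposed 16 h at 37C to 11-point compound series; loss of signal scored against DMSO baseline.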
# [19] = TOX21_TR_RXR_BLA_Antagonist_Followup_viability: Viability Assessment in the Tox21 Thyroid Hormone Receptor beta Retinoid X Receptor alpha (RXRa) Antagonism Beta-lactamase (BLA) Follow-Up Assay (AID 2283979)
# Procedure, shortened: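 RXRa-bla HEK293T cells (2,500/well, phenol red-free DMEM, 2% charcoal-stripped FBS) were attached 5 h, then exposed to compounds at 11 concentrations in triplicate for 16 h at 37C. Viability measured by CellTiter-Glo ATP luminescence, bidirectional fitting versus DMSO.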
# Chain of Ratio of Nucleoli Translocation and Cytoplasm, AR (gene 367) (P10275 whole entry, looked up): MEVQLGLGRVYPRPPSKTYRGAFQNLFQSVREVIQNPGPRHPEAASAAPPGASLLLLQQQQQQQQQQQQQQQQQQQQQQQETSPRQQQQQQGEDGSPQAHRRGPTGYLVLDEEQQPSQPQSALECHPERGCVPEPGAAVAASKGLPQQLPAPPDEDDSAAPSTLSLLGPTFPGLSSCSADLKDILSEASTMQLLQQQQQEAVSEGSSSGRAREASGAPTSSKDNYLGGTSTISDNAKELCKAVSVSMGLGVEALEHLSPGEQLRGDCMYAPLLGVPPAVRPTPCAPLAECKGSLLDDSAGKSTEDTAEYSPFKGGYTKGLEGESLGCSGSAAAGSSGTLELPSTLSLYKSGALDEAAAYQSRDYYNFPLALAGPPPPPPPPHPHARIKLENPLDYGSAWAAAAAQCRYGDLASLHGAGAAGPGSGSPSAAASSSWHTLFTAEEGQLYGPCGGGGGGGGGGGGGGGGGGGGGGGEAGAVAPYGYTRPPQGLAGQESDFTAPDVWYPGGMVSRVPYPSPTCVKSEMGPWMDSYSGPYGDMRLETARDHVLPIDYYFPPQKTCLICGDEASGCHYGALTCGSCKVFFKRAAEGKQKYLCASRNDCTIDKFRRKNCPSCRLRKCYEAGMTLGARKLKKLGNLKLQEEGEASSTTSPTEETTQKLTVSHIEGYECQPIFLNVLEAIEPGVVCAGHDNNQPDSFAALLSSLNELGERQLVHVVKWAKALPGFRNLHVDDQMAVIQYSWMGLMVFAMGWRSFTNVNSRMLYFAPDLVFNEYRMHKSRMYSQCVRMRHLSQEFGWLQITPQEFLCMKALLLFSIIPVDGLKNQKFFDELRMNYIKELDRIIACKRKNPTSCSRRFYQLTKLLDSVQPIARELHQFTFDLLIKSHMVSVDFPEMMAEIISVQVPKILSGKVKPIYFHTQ
# Chain of Nucleoli Translocation, AR (gene 367) (P10275 whole entry, looked up): as above
# Chain of Retinoic acid receptor RXR-alpha (Homo sapiens) (P19793 whole entry, looked up, the tested form may be a part): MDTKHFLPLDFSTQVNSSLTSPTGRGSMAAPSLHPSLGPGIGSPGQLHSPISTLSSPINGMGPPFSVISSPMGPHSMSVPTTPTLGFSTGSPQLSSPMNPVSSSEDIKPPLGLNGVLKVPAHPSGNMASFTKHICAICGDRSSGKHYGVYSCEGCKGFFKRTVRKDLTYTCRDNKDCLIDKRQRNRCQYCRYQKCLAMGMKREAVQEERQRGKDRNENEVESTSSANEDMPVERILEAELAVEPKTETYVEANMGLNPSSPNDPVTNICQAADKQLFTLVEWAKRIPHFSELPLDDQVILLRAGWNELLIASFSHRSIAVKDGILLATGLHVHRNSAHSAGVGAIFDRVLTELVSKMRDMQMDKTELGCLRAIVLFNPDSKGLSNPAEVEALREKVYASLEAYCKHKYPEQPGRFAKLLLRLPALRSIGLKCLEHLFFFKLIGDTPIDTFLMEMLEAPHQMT
smiles,measurement,setting,value
CNC(=O)[C@H]1O[C@@H](n2cnc3c(NCc4cc(Cl)ccc4OCc4cc(C)no4)ncnc32)[C@H](O)[C@@H]1N,outcome,[1],inactive
same,outcome,[2],inactive
same,outcome,[3],inactive
same,outcome,[4],inactive
COc1cc(C=O)ccc1O,outcome,[1],inactive
same,outcome,[2],inactive
same,outcome,[3],inactive
COCCOCCOC,outcome,[1],inactive
same,outcome,[2],inactive
same,outcome,[4],inactive
CCCc1cc(=O)[nH]c(=S)[nH]1,AC50,DIO1 (gene 1733),3.82 µM (active) and 5.5 µM (active)
COc1cc(-c2nc(NC(=O)c3cc4cc(C)cc(C)c4n3CC(=O)O)sc2CCC2CCCCC2)c(OC)cc1Cl,AC50,[1],11.4 µM (active)
same,outcome,[2],inactive
same,outcome,[3],inactive
same,outcome,[4],inactive
Cc1ccc(C)c(O)c1C,outcome,[1],inactive
same,outcome,[2],inactive
same,outcome,[3],inactive
same,outcome,[4],inactive
Cc1cccc([N+](=O)[O-])c1C,outcome,[1],inactive
same,outcome,[3],inactive
same,outcome,[4],inactive
Cc1ccc(C)c(C)c1,outcome,[1],inactive
same,outcome,[2],inactive
same,outcome,[3],inactive
same,outcome,[4],inactive
CCOC(=O)C(C)(C)Oc1ccc(Cl)cc1,outcome,[5],inactive
same,outcome,[6],inactive
same,outcome,[7],inactive
same,outcome,[8],inactive
same,outcome,[9],inactive
same,outcome,[10],inactive
same,outcome,[11],inactive
same,outcome,[12],inactive
same,outcome,[13],inactive
same,outcome,[14],inactive
same,outcome,[15],inactive
Cc1ccccc1Cl,outcome,[1],inactive
same,outcome,[2],inactive
CCCCCC(=O)O,outcome,[2],inactive
CCCCC(CC)COC(=O)CC(C(=O)OCC(CC)CCCC)S(=O)(=O)O (stereo unspecified),AC50,DIO1 (gene 1733),96.2 µM (active)
Cc1cc(=O)[nH]c(=S)[nH]1,AC50,DIO1 (gene 1733),16.4 µM (active)
CCCCCCCCCCC,outcome,[16],inactive
same,outcome,[17],inactive
same,outcome,[1],inactive
same,outcome,[4],inactive
Nc1nc(N)c2nc(CNc3ccc(C(=O)N[C@@H](CCC(=O)O)C(=O)O)cc3)cnc2n1,outcome,[18],inactive
same,outcome,[19],inactive
COc1ccc2c(c1)c(CC(=O)O)c(C)n2C(=O)c1ccc(Cl)cc1,outcome,[2],inactive
same,outcome,[3],inactive
same,outcome,[4],inactive
